In the library only some 2.5% were active in any assay of this set; here they are far more common.
D2 ag-1 – human D2 receptor agonism in beta-arrestin assay | P14416 | activation, % (concentration not given with the values) | DiscoveRx PathHunter D2 beta-arrestin, luminescence, 90 min; 100% = 57 uM dopamine signal | hit rate 0.084% among 360,000; in the data active = activation above about 40%; inconclusive = between about 15% and that limit
Target sequence (P14416 whole entry, looked up): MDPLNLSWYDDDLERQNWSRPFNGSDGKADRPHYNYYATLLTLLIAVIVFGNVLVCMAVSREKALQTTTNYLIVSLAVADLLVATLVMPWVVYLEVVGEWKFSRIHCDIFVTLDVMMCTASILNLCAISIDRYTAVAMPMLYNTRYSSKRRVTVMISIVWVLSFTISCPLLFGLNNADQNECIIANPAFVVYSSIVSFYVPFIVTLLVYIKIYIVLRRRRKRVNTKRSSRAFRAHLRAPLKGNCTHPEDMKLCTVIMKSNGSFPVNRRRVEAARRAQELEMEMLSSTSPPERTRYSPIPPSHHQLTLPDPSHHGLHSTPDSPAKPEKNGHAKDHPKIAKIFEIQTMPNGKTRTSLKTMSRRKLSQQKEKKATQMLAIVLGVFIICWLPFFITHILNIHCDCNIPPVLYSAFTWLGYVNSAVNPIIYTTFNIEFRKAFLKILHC
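DiscoveRx PathHunter D2 beta-arrestin cells (2,100/well) attached overnight, then compound-stimulated 90 min at 37 C in HBSS/10 mM HEPES/0.1% Tween-20 buffer; beta-galactosidase complementation read by luminescence after 1 h at ambient temperature. Dopamine 57 uM final (EC100) as control.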
D2 ag-2 – D2 dopamine receptor (human) agonism; P14416; HEK293 T-REx D2 cells, calcium flux agonist mode; activation, % at 2 µM; hit rate 0.53% among 340,000;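 active = activation over 3 SD above normal in the single-dose calcium agonist read, cut at about 30% in these data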
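Tetracycline-induced HEK293 Trex cells with D2 receptor force-coupled to calcium signaling, plated overnight at 30 C and loaded with no-wash calcium dye. Calcium flux read kinetically for 180 s after compound addition; responses flag agonists.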
D2 PAM-1 – positive allosteric modulators of human D2 dopamine receptor. DiscoveRx D2 beta-arrestin cells, luminescence, 90 min; 100% = 57 uM dopamine signal. P14416. hit rate 0.23% among 360,000. AID 624464. potentiation, % (test concentration not listed); in the data active = potentiation above about 50%; inconclusive = mostly about 30% to 49%
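D2 cells co-treated with compound plus 50 nM dopamine (EC20) for 90 min at 37 deg C to detect potentiation. Beta-arrestin recruitment was read as enzyme-fragment luminescence after 1 h at ambient temperature. Full response was set by 57 uM dopamine.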
D2 PAM-2 – positive allosteric modulators of human D2 dopamine receptor. hit rate 0.34% among 340,000. potentiation, % at 10 µM. AID 485347. HEK293 T-REx D2, calcium flux, EC20 dopamine potentiation;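 active = potentiation over 3 SD above the plate norm, cut at about 30% in these data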
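Cells plated with tetracycline inducer and held overnight at 30 C; calcium dye loaded 30–90 min at room temperature; baseline taken, compound added and read 180 s; EC20 dopamine then added and read 180 s.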
Apoferritin bind – candidate novel general anesthetic via apoferritin binding; apoferritin/1-aminoanthracene competitive binding, fluorescence; Potency, µM (titrated, usually from 77.5 µM), usual class: inhibitors; hit rate 0.074% among 350,000; P02791; active = well fitted inhibition curve with a large enough effect; inconclusive = small, poorly fitted or top-dose-only effect; inactive = no such curve, though single readings can be large or run the other way; also: nearly all actives have a fitted effect of over 20% in size
Target sequence (P02791 2-175 limits assumed): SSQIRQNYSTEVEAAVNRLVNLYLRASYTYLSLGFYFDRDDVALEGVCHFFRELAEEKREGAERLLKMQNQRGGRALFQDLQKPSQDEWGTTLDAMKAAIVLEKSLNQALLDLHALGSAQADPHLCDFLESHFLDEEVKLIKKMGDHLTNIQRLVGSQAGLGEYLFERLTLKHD
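10 uM apoferritin + 50% sat. 1-AMA, PBS; cpd 10 min RT; Ex380/Em535 endpoint; normalized to free probe vs complex; 4-param Hill fit; propofol titration as pos. ctrl.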
D2 antag – D2 dopamine receptor (human) antagonism; HEK293 TREx D2 cells, calcium flux, dopamine EC80; inhibition, % at 10 µM; hit rate 2% among 340,000; AID 485344; in the data active = inhibition above about 30%; inactive = below that, where a call was filed
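Calcium flux kinetic readout in an inducible HEK293 TREx D2 line plated overnight at 30 C. After 180 s compound exposure, an EC80 dopamine challenge follows with another 180 s kinetic read to detect antagonism.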
Numbers stand for hits; n = inactive; u = inconclusive; x = no result shown.

SMILES | D2 ag-1 | D2 ag-2 | D2 PAM-1 | D2 PAM-2 | Apoferritin bind | D2 antag
O=C(NC1CCCCC1)C(c1cccs1)N(C(=O)c1ccccn1)c1ccccc1 (configuration not stated) | n | n | n | n | n | n
CS(=O)(=O)N1CCC(C(=O)N2CCN(c3cccc(Cl)c3)CC2)CC1 | n | n | n | x | n | n
O=C(c1ccc(F)cc1)N1CCC(c2ccccc2)C1 (configuration not stated) | n | n | n | n | n | n
Cc1ccnc(SCC(=O)c2cccs2)n1 | n | n | n | n | n | n
COCc1c(C(=O)N2CCN(Cc3ccc(C#N)cc3)CC2)oc2ccccc12 | n | n | n | n | n | n
COc1ccc(NS(=O)(=O)c2ccc(NC(=O)c3ccccn3)cc2)cc1 | n | n | n | 73 | x | n
COc1ccc(N(C(=O)c2snc(C(N)=O)c2N)C(C(=O)NCc2ccccc2)c2ccc(O)cc2)cc1 (configuration not stated) | n | n | n | n | n | n
Nc1ccc(Oc2ncccn2)c(Cl)c1 | n | n | n | n | n | n
COc1cc(C2=NOC(C(=O)Nc3ccc(C)cc3)C2)cc(OC)c1OC (configuration not stated) | n | n | n | n | n | 57
CCCN(CC(=O)Nc1ccccc1OC)C(=O)c1ccc2[nH]c3c(c2c1)CC(C)CC3 (configuration not stated) | n | n | n | n | x | n
CCCN1C(=O)/C(=C/c2ccc(N3CCCC3)c(C)c2)NC1=S | n | x | n | x | u | x
CN(C)CCCNc1oc(-c2ccccc2Cl)nc1S(=O)(=O)c1ccccc1 | n | n | n | n | x | 86
CC1(C)CC(=O)/C(=C(\O)CCCN2C(=O)c3ccccc3C2=O)C(=NCC(=O)O)C1 | n | n | n | n | n | n
O=C(O)c1ccccc1C(=O)Nc1ccccc1 | n | n | n | n | n | n
Cc1ccc(NC(=O)c2cnc(N3CCCC3)nc2C)cc1F | x | n | x | n | n | x
COC(=O)c1cccc(-c2noc(-c3ccccc3F)n2)c1 | x | n | x | n | x | n
CCOC(=O)c1c(C)[nH]c(N=Nc2ccccc2)c1C | n | n | n | n | u | 67
COc1ccc(C2=NN(C(=O)CSc3ncccn3)C(c3ccc(C)cc3)C2)cc1 (configuration not stated) | n | n | n | n | n | n
COc1ccccc1/C=C/CN1CCCC(CO)(CCc2ccccc2)C1 (configuration not stated) | n | n | n | n | n | 71
CCN1C(=O)/C(=C/c2ccc(N3CCCC3)cc2)NC1=S | n | 59 | n | n | u | n
COc1ccc(S(=O)(=O)NCC(=O)N(CC(=O)NCc2ccco2)C2CCCC2)cc1 | n | n | n | n | n | 46.7
OC(C#CCN1CCCCCC1)(c1ccccc1)c1cccnc1 (configuration not stated) | n | n | n | n | n | 58
Cc1ccccc1NC(=O)C1(C)Cc2ccccc2C(=O)O1 (configuration not stated) | n | n | n | 33 | n | n
CCCCCCCC(=O)N/N=C(/C)c1c(O)cc(C)oc1=O | n | n | n | n | u | n
CCN(CC)C(=O)c1sc2c(c1C)c(=O)n(-c1ccc(C)c(C)c1)c(=O)n2Cc1cccc(Cl)c1 | x | n | x | n | n | x
SMILES | D2 ag-1 | D2 ag-2 | D2 PAM-1 | D2 PAM-2 | Apoferritin bind | D2 antag
Cc1cc(C)n(CC2CC(=O)N(c3ccccc3)C2=O)n1 (configuration not stated) | n | n | n | n | n | n
CCN(CC)C(=O)NC1CC2CCCC(C1)N2Cc1ccccc1 (configuration not stated) | n | n | n | n | n | 92
COc1cc(OC)nc(Nc2nc(C(N)Cc3ccc(C(F)(F)F)cc3)cs2)n1 (configuration not stated) | n | x | n | x | x | x
CCc1cccc(NC(=O)Cn2nc(-c3ccc(OC)cc3)ccc2=O)c1 | x | n | x | n | u | x
O=C(Nc1cccc(C(F)(F)F)c1)C1CCN(S(=O)(=O)c2ccc(N3CCCC3=O)cc2)CC1 | n | n | n | n | n | 64
Cc1cccn2c(/C=N/OCc3cccc(F)c3)c(-c3ccc(Cl)cc3)nc12 | n | x | n | x | n | x
CCCCCn1cnc2c(=S)nc(N)[nH]c21 | n | n | n | n | n | 49
COc1cc(C2C(C#N)=C(N)Oc3n[nH]c(-c4cccnc4)c32)ccc1OCC(N)=O (configuration not stated) | n | n | n | n | n | 30.2
CC(C)OC(=O)CSc1nnnn1-c1ccc2c(c1)OCCO2 | n | n | n | n | n | n
COc1cc(OC)c2ccc(=O)oc2c1C(CCN1CCCC(C)C1)c1ccc2c(c1)OCO2 (configuration not stated) | n | n | n | n | n | 83
O=C(c1ccc(CSc2nc3ccncc3[nH]2)cc1)N1CCN(c2cccc(Cl)c2)CC1 | n | n | n | n | n | n
Nn1c(SCC(=O)N2CCCCCC2)nnc1-c1ccncc1 | n | n | n | n | n | 30
Cc1ccc(S(=O)(=O)N2[C@@H](c3ccccc3)C(C(=O)O)=CC[C@H]2c2cccc(C)c2)cc1 | n | n | n | n | x | n
O=C1CSC(c2cccnc2)N1CCc1ccccn1 (configuration not stated) | n | n | n | n | n | 55
C=CCn1c(N)cc(=O)nc1SCC(=O)Nc1ccc(C(=O)OCC)cc1 | n | n | n | n | n | n
Cc1ccc2[nH]c3c(c2c1)CCCC3=O | n | n | n | n | n | n
CCC(C(=O)N1CCN(c2ccccc2)CC1)n1nc(C)n2c(cc3sccc32)c1=O (configuration not stated) | x | n | x | n | n | x
O=c1cc(CN2CCN(c3ccccc3)CC2)nc2scc(-c3ccccc3)n12 | u | n | n | n | n | n
Cc1cccc(Cl)c1OCCCn1ccnc1 | n | n | n | n | n | n
CS(=O)(=O)N1CCCC(C(=O)N2CCN(c3cccc(Cl)c3)CC2)C1 (configuration not stated) | n | n | n | n | n | 31
CCCOc1ccc(CN2C(=O)C(=O)c3cccc(C)c32)cc1 | x | n | x | n | 31.6µM | x
Cc1cc(C)n(CC2CC(=O)N(c3cc(Cl)cc(Cl)c3)C2=O)n1 (configuration not stated) | n | n | n | n | n | 31
Cc1c(Cl)c(C(F)(F)F)nn1CC(=O)NCc1ccco1 | n | n | n | x | n | 40
COc1cccc(/C=N\NC(=O)c2cc(OCC(F)(F)F)ccc2OCC(F)(F)F)c1 | n | n | n | 30.8 | u | n

Source: PubChem BioAssay (National Center for Advancing Translational Sciences (NCATS))
